From the supplement of paper PMC12636033
± gives the standard deviation of the averaged measurements. In all, about 33,000 sequences were measured (“E-score (rank enrichment, -0.5 to 0.5)”: median about -0.0028, highest 2% from about 0.23 on). The entries come from a sample that favours the highest values as a whole.

system: 2Sb-muMax20 (muMax20 with two 1,3-bis(methyl)benzene Cys staples, A13C/A17C and Q88C/A92C, C-terminal Lys); test: PBM 8-mer E-score (E-score (rank enrichment, -0.5 to 0.5)); higher = stronger preferential binding
Method: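 Protein binding microarray (universal PBM chip covering all 10-mers in fixed probe flanks) with chemically synthesized human Max(13-93) bHLH-LZ analogs (not full-length Max) bearing noncanonical residues (hArg, Tha, Aib, Nle at 65) and aromatic Cys staples. Read-out per 8-mer (and its reverse complement): E-score (rank-based enrichment, -0.5 to 0.5) and Z-score of median probe intensity.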

| Sequence | PBM 8-mer E-score |
| --- | --- |
| ATAACATA | 0.2304 ± 0.0015 |
| GGCCCGCC | -0.185 ± 0.11 |
| CGTGGGCA | 0.00349 ± 0.003 |
| CATACGTA | 0.3021 ± 0.0027 |
| ATCACGTG | 0.4 ± 0.014 |
| CCTATAGG | 0.0292 ± 0.035 |
| CAGAATTA | -0.00473 ± 0.0023 |
| AATGGTGG | 0.0724 ± 0.034 |
| ACGTGCAC | 0.281 ± 0.028 |
| GGAATGCA | 0.038 ± 0.021 |
| CAAGGGGA | 0.24 ± 0.015 |
| GCATGTGA | 0.159 ± 0.02 |
| ACGTCTTA | -0.193 ± 0.025 |
| ACTATCGC | 0.097 ± 0.036 |
| ATATTAAA | 0.234 ± 0.046 |
| ATATATAT | 0.00253 ± 0.052 |
| CGTCGCGC | -0.0442 ± 0.0083 |
| CTCCTTAA | -0.0933 ± 0.1 |
| GGTAATTA | 0.24 ± 0.0065 |
| AACCGATA | -0.0929 ± 0.094 |
| ATAAAAGC | 0.113 ± 0.0099 |
| ACCGCTTC | -0.17 ± 0.019 |

| Sequence | PBM 8-mer E-score |
| --- | --- |
| ATAATTAC | 0.276 ± 0.0099 |
| CCTCTGGC | -0.104 ± 0.017 |
| CTCCCCCA | -0.142 ± 0.09 |
| TAATTGCA | 0.178 ± 0.022 |
| GAAAGCAA | 0.0699 ± 0.014 |
| GTGAGACA | 0.0265 ± 0.039 |
| ACTATAGT | 0.299 ± 0.039 |
| AAAAGTAT | 0.083 ± 0.012 |
| GTGCATTA | 0.0825 ± 0.077 |
| CGTATACA | 0.0906 ± 0.018 |
| GGATATTA | 0.128 ± 0.11 |
| AGTTGGGC | 0.0922 ± 0.0035 |
| AGCTGCCT | -0.1104 ± 0.00073 |
| GCCATCAC | -0.154 ± 0.0083 |
| ATAAACAA | 0.157 ± 0.019 |
| CTATATAC | 0.214 ± 0.027 |
| ATTATATC | 0.224 ± 0.0096 |
| CATGGGTA | 0.053 ± 0.028 |
| GTGCACAC | -0.0164 ± 0.1 |
| GAAAGCTA | 0.0215 ± 0.023 |
| ATCCACCG | -0.1554 ± 0.001 |
| AAAGTTAT | 0.0271 ± 0.025 |

| Sequence | PBM 8-mer E-score |
| --- | --- |
| CGTAACAG | 0.177 ± 0.013 |
| CTATAAGA | 0.0167 ± 0.02 |
| ATTAATTG | 0.175 ± 0.039 |
| AACGTACA | 0.0315 ± 0.031 |
| ACACGTAT | 0.205 ± 0.022 |
| CGTGGCAG | -0.0638 ± 0.045 |
| CCTGCATC | -0.118 ± 0.02 |
| ATCAAGCA | -0.0166 ± 0.023 |
| GTTCCGTA | -0.187 ± 0.024 |
| AAGCCAAA | -0.0671 ± 0.036 |
| GAACATGC | 0.136 ± 0.0025 |
| ATGCACTG | 0.062 ± 9.2e-05 |
| CAAGGCAA | 0.0983 ± 0.056 |
| AATTAGCC | -0.107 ± 0.095 |
| CAGACGTA | -0.0519 ± 0.083 |
| ACACGTGA | 0.3874 ± 0.0005 |
| ATGAATGG | 0.297 ± 0.033 |
| GATTGCCC | -0.0998 ± 0.019 |
| ACTTGGGG | 0.3507 ± 0.0032 |
| CCTGCGAA | -0.0794 ± 0.0094 |
| CATATGGG | 0.252 ± 0.056 |
| AAATTGGG | 0.211 ± 0.011 |

| Sequence | PBM 8-mer E-score |
| --- | --- |
| ACCCACCC | 0.417 ± 0.02 |
| CAATAATG | 0.0644 ± 0.019 |
| CATTGGGA | -0.021 ± 0.0046 |
| AGCCACAC | 0.111 ± 0.045 |
| CCCCACCC | 0.282 ± 0.076 |
| CGCTAGCA | -0.253 ± 0.03 |
| GGACTCAA | -0.0969 ± 0.07 |
| TCACGAGA | -0.0563 ± 0.015 |
| TAGCTACA | 0.0611 ± 0.017 |
| CAGTCCTC | 0.00033 ± 0.011 |
| GAGTCAGA | -0.0579 ± 0.039 |
| GTGTAGTA | 0.125 ± 0.052 |
| AAAACAGC | 0.13 ± 0.037 |
| ATGGGGCA | 0.247 ± 0.015 |
| ATATCGAC | 0.0358 ± 0.012 |
| ACCCCAAG | 0.271 ± 0.016 |
| CCTACACC | 0.00456 ± 0.037 |
| CGCTGACA | -0.122 ± 0.0063 |
| GCTCATTA | 0.155 ± 0.098 |
| AATGCCAT | 0.0622 ± 0.045 |
| AAATTGCA | 0.0694 ± 0.01 |
| AAAGGGCT | 0.0103 ± 0.021 |

| Sequence | PBM 8-mer E-score |
| --- | --- |
| ATTGTTTG | 0.106 ± 0.05 |
| CAATTGGG | 0.233 ± 0.044 |
| AATTGAAA | 0.272 ± 0.014 |
| ATAAAGTA | 0.166 ± 0.053 |
| ATTGATGG | 0.254 ± 0.0094 |
| ACTATAGG | -0.00711 ± 0.032 |
| TAAATTCA | 0.111 ± 0.075 |
| GATACAAA | 0.0261 ± 0.058 |
| AGGGTCCC | -0.337 ± 0.0037 |
| ATTGATGA | 0.0883 ± 0.037 |
| ACAAGAAC | 0.152 ± 0.045 |
| ATCCCCAA | 0.301 ± 0.04 |
| CGGCTAAC | -0.13 ± 0.011 |
| GAAGTTTA | -0.0783 ± 0.12 |
| CAATTGCA | 0.241 ± 0.03 |
| ATATATCA | 0.18 ± 0.048 |
| CTTTCTCC | 0.00231 ± 0.006 |
| CCGTAGAG | -0.0843 ± 0.033 |
| ACCTTGCA | 0.0732 ± 0.0055 |
| CACATGAA | 0.125 ± 0.0092 |
| CGATATAC | 0.156 ± 0.025 |
| ATTAATTA | 0.263 ± 0.034 |
